Experimental data: paper PMC7819943, “Rice protein-binding microarrays: a tool to detect cis-acting elements near promoter regions in rice”
In all, about 39,000 sequences were measured (“fluorescence intensity (a.u.)”: median about 4,300, highest 2% from about 39,000 on). Only a selection was taken, and the highest values are over-represented in it overall.

Each sequence was assayed against T1, OsSMF1 (Oryza sativa, UniProt Q6ZLB0 1-436) (assay: protein-binding microarray (RPBM); PBS, 2% BSA, 51.3 ng/ul salmon testes DNA, 50 uM zinc acetate, 200 nM TF, 25 C, 1 h; high values mean tight binding). Conditions: protein: recombinant; tags: N-terminal polyhistidine and DsRed monomer fusion (pET32a); chain copies: 2; label: CyDye5-dUTP incorporated in the synthesized complementary strand; 3' TTTTT single-stranded linker to array surface; dsDNA, one strand shown.
T1 sequence: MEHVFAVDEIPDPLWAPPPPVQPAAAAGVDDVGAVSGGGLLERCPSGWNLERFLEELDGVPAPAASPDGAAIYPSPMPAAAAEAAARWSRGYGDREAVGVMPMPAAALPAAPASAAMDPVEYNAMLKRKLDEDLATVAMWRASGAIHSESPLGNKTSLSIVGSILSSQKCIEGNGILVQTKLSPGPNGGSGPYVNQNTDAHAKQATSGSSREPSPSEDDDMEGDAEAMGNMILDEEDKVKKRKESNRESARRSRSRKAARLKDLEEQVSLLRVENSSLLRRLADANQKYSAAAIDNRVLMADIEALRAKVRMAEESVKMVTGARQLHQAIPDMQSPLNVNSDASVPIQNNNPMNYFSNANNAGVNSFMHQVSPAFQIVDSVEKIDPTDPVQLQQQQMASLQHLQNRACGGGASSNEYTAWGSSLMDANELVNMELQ
Outline: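 Binding signal here means per-feature fluorescence intensity in arbitrary units. The values were read on an Axon 4000B scanner after a custom Agilent array, double-stranded by primer extension with Cy5-dUTP, was incubated with 200 nM protein at 25 °C for 1 h in PBS with 2% BSA, salmon testes DNA and 50 µM zinc acetate, then washed. The proteins were transcription factors with an N-terminal polyhistidine tag and DsRed, expressed in E. coli BL21-CodonPlus and purified on Ni–NTA.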

Sequence	binding signal
GTGTGAAAAGATGCTGGCCCAATTAATTTGCGCGCGTCATCGGAGTCACCTAGTGCAG	48700 fluorescence intensity (a.u.)
CCTCTCGTGGCATCGCATCGCATCGTGTCCTCTGCGACTGCGGAGTCACCTAGTGCAG	3630 fluorescence intensity (a.u.)
GGAGCGCGGACTCGCCGGCCAGCCGCGTCACGCGCTGGCGCGGAGTCACCTAGTGCAG	6650 fluorescence intensity (a.u.)
TCGCTCGCTCGCCTGCCAAATCTGCATTGGTGCTAGGAGGCGGAGTCACCTAGTGCAG	3730 fluorescence intensity (a.u.)
AACGGGGCCTCGTAGCAACAGCTCTGACGCACGTGACCTCCGGAGTCACCTAGTGCAG	5400 fluorescence intensity (a.u.)
GTCCCGCGCATTGGCGACGCGCGACCGGCACGGTCCCGCACGGAGTCACCTAGTGCAG	13500 fluorescence intensity (a.u.)
GTAGGCGCCACGTGGCGCCACGTCAGCAAAACCGCCTCCTCGGAGTCACCTAGTGCAG	24000 fluorescence intensity (a.u.)
ATCTCCATCGCTGGCGACGGCGAGCATCGCATCGCATCGCCGGAGTCACCTAGTGCAG	3150 fluorescence intensity (a.u.)
GCGGGGTTGGAGGAGGAGGAGGTGGTGGTGGTGGTGGTGGCGGAGTCACCTAGTGCAG	4860 fluorescence intensity (a.u.)
AGGCGGTTTTGGCTGATGTGGCGTCTACGTGGCTTGTTTGCGGAGTCACCTAGTGCAG	25300 fluorescence intensity (a.u.)
ATAATAGCACATGTGGATATCTGTAGAATTCATTTCGTGTCGGAGTCACCTAGTGCAG	3550 fluorescence intensity (a.u.)
TTTTCTATAAATTTAGTCAAATATAACAAAGTTTGATTAGCGGAGTCACCTAGTGCAG	42600 fluorescence intensity (a.u.)
TCGGCAAGCTGAGACGGCTAGTGAACCTATCAGCCATCAGCGGAGTCACCTAGTGCAG	15900 fluorescence intensity (a.u.)
TATAATGTTTGGGTGCGTTTAATTCTATTTGAATTACACTCGGAGTCACCTAGTGCAG	48000 fluorescence intensity (a.u.)
TCCTCTTCTCCTCCGCCGCATCAGCAATCTCTCTTTCTACCGGAGTCACCTAGTGCAG	4100 fluorescence intensity (a.u.)
GGGCCAATCTAGTTGTCAACTTCTACTACTGCTAGGAGGACGGAGTCACCTAGTGCAG	3410 fluorescence intensity (a.u.)
GGAGAAACAATATTCGTCATACATTTTGAACCAGATCAAGCGGAGTCACCTAGTGCAG	31700 fluorescence intensity (a.u.)
GCCATGCATCCATACACGTCTACACTCTACACCCATTAACCGGAGTCACCTAGTGCAG	4850 fluorescence intensity (a.u.)
GCGGAAAGGGAAAGGCCCGACGAATGGGAGGAATCATATACGGAGTCACCTAGTGCAG	40300 fluorescence intensity (a.u.)
CTGACGACCCGGATCAACCATTGGCAGCAGCTCCTGTACACGGAGTCACCTAGTGCAG	3580 fluorescence intensity (a.u.)
CCGGACCAAAATGACGTGCCTTAGGCCGGGCCGCCAGCCTCGGAGTCACCTAGTGCAG	3830 fluorescence intensity (a.u.)
ATAAAGTCCTTATCGGACACTAAACGCACTTTCCTAAAGACGGAGTCACCTAGTGCAG	39200 fluorescence intensity (a.u.)

Sequence	binding signal
ATACCGCGACAATGACATCTGAGTCAATGACTCGTGATAACGGAGTCACCTAGTGCAG	4510 fluorescence intensity (a.u.)
TGCAAATTGCGAGACGGATTTATTAAGCCTAGTTAATCCGCGGAGTCACCTAGTGCAG	39400 fluorescence intensity (a.u.)
TTGTCCCTATAATAATATGTCACTCAAAATTGCTAATAAACGGAGTCACCTAGTGCAG	3400 fluorescence intensity (a.u.)
GGTGATTGCATTTGCTGATGTCAGGTATGCCTATTATATTCGGAGTCACCTAGTGCAG	14700 fluorescence intensity (a.u.)
AGGGGCGGAGGGCAGCGATTTTGGTTGGTAGTAGTACGGGCGGAGTCACCTAGTGCAG	3610 fluorescence intensity (a.u.)
GCAACCGCGACGACCGATCCACGTGGCACCACCTCATTGGCGGAGTCACCTAGTGCAG	29400 fluorescence intensity (a.u.)
CCAAGGTAAGATGAAGCAGCAGCATTTGCATTAAACTATCCGGAGTCACCTAGTGCAG	60100 fluorescence intensity (a.u.)
GGCCATGTTGAATGACGCGTTGCTCTCCCTACTCTACGGACGGAGTCACCTAGTGCAG	49100 fluorescence intensity (a.u.)
CACCGCGACGCACATACCCACCCGCCGGCCACGCACGAGACGGAGTCACCTAGTGCAG	4460 fluorescence intensity (a.u.)
GTGAGAGAAGCCGCCTTGGATGATGTCAACCATGGTGGCGCGGAGTCACCTAGTGCAG	6930 fluorescence intensity (a.u.)
CGATCTATCTTAGTTCATTCGCTGCAAATCCGACGCCTGACGGAGTCACCTAGTGCAG	3240 fluorescence intensity (a.u.)
CCCTGGGTGGTTTTGGAGGTGGTTTTGGTTGACGTGGCGCCGGAGTCACCTAGTGCAG	21400 fluorescence intensity (a.u.)
CTGAAACCAACATCCAAGTCATCATGTCCAAGATGTCTCCCGGAGTCACCTAGTGCAG	6640 fluorescence intensity (a.u.)
GCAGCGCCATGAAAGCGCATGGCATGCATGCACTGCACTGCGGAGTCACCTAGTGCAG	3520 fluorescence intensity (a.u.)
CAAAATACTCAAGCGGCGGCATTGTCATCTTCCTCCTCCCCGGAGTCACCTAGTGCAG	3550 fluorescence intensity (a.u.)
GGCATAATAGGCCAGCCGTGTAGGCAGAGACACCAGTCGGCGGAGTCACCTAGTGCAG	4530 fluorescence intensity (a.u.)
CGTACAACGGGTGTGTGTTTGGAGCCTGTAGCATGTGGTGCGGAGTCACCTAGTGCAG	4250 fluorescence intensity (a.u.)
CTCTCCCGCCTCGCCCGTCGACGCCCGCGCCACGTGCAGCCGGAGTCACCTAGTGCAG	6190 fluorescence intensity (a.u.)
GTGTGATTATCTTCTCCATACCATCTCGTGCTACATGCGCCGGAGTCACCTAGTGCAG	40000 fluorescence intensity (a.u.)
TGGGAGTGCGTGGTGTGCGTGGCGTCGGTTCTTGCGGAGGCGGAGTCACCTAGTGCAG	5410 fluorescence intensity (a.u.)
ATAGAGATCACAGTCACACACATATGGCCTGTGCATTTACCGGAGTCACCTAGTGCAG	3720 fluorescence intensity (a.u.)
